Measurements from PubChem BioAssay (EPA / NIEHS).
Activity calls are given as the source filed them. How the source made its calls: active means hit-call score of the fitted dose curve at least 0.9, where 1 is the maximum; inactive means score below 0.9.

Columns and labels:
[1] = ATG_CRE_CIS: Attagene CIS-FACTORIAL HepG2 Assay for human cAMP Responsive Element (CRE) binding protein 3 (AID 2282926); details: HepG2 CRE cis-reporter, Attagene multiplexed mRNA; actives raise or lower the signal
Outline: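 Induced reporter mRNA from a CRE cis element, measured in HepG2 among many multiplexed units at 24 h. Detection used RT-PCR plus capillary electrophoresis of fluorescent fragments; DMSO served as negative control.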

[2] = target: CCAAT/enhancer-binding protein beta (Homo sapiens) (UniProt P17676); experiment: ATG_C_EBP_CIS: Attagene CIS-FACTORIAL HepG2 Assay for human CCAAT/Enhancer Binding Protein (C/EBP) beta (AID 2282927); details: HepG2 Attagene cis-factorial transcription factor reporter; actives raise or lower the signal
Outline: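 Endogenous C/EBPb-driven reporter transcripts measured in transfected human HepG2 cells at 24 h via RT-PCR and capillary electrophoresis of labelled fragments. Activity fitted in both directions relative to DMSO baseline.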

[3] = ATG_CMV_CIS: Attagene CIS-FACTORIAL HepG2 Assay for human CMV (Internal Marker) (AID 2282928); details: HepG2 CMV promoter reporter, transcription factor profiling; actives raise or lower the signal;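 further: endpoint acts as a background internal control marker rather than a target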
Outline: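 Reporter transcripts from transfected HepG2 cells are isolated after 24 h of chemical dosing, reverse-transcribed and amplified. Fragments labeled with 6-FAM are cut with HpaI and quantified by capillary electrophoresis; DMSO defines baseline.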

[4] = ATG_DR4_LXR_CIS: Attagene CIS-FACTORIAL HepG2 Assay for human Liver X Receptor (LXR), DR4 submotif (AID 2282929); details: HepG2 Attagene DR4 cis-reporter, mRNA transcription; actives raise or lower the signal
Outline: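 HepG2, transient MRTU transfection, cis-element (DR4) promoter; 24 h compound exposure; total RNA → oligo(dT) RT → PCR → 6-FAM primer extension → HpaI cut → CE. Gain/loss vs DMSO, bidirectional fit.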

[5] = target: Aryl hydrocarbon receptor (Homo sapiens) (UniProt P35869); experiment: ATG_Ahr_CIS: Attagene CIS-FACTORIAL HepG2 Assay for human Aryl Hydrocarbon Receptor (Ahr) (AID 2282930); details: HepG2 AhR cis-factorial reporter transcription; actives raise or lower the signal
Outline: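 Reporter mRNA levels, quantified by RT-PCR and fluorescent capillary electrophoresis, reflect endogenous AhR transcriptional activity in HepG2 cells carrying transfected cis-promoter reporter constructs. Readout at 24 h post-dose; gain or loss fitted against DMSO baseline.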

[6] = ATG_AP_1_CIS: Attagene CIS-FACTORIAL HepG2 Assay for human Activator Protein 1 (AP-1) (AID 2282931); details: HepG2 Attagene cis-factorial AP-1 reporter mRNA; actives raise or lower the signal
Outline: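 Transient MRTU transfection of HepG2 → 24 h chemical treatment → RNA isolation, RT-PCR, 6-FAM labelling, HpaI digest → capillary electrophoresis. Fit: bidirectional, DMSO negative control.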

[7] = ATG_BRE_CIS: Attagene CIS-FACTORIAL HepG2 Assay for human Bone Morphogenetic Protein (BMP) Response Element (BRE) (AID 2282933); details: HepG2 BMP response element reporter, Attagene transcription factor profiling; actives raise or lower the signal
Outline: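 After a 24 h chemical treatment, transiently transfected HepG2 cells were lysed for RNA; reporter transcripts were quantified by fluorescent RT-PCR and capillary electrophoresis, normalised to DMSO.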

[8] = target: Retinoic acid receptor alpha (Homo sapiens) (UniProt P10276); experiment: ATG_DR5_RAR_CIS: Attagene CIS-FACTORIAL HepG2 Assay for human Retinoic Acid Receptor Alpha (RARE), DR5 submotif (AID 2282934); details: HepG2 Attagene cis-factorial RARE DR5 reporter, mRNA; actives raise or lower the signal;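 on AC50: reporter responds to endogenous RAR alpha beta and gamma in HepG2 not RARA alone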
Outline: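 Reporter transcripts from a DR5-regulated unit, measured via RT-PCR plus capillary electrophoresis, reflect endogenous RAR activity in transiently transfected human HepG2 liver cells. Exposure lasted 24 h; gain or loss of signal scored against DMSO.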

[9] = ATG_AP_2_CIS: Attagene CIS-FACTORIAL HepG2 Assay for human Activator Protein 2 (AP-2) (AID 2282932); details: HepG2 AP-2 cis-reporter, Attagene transcription factor profiling; actives raise or lower the signal
Outline: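 Endogenous transcription factor activity is reported through transfected multiplex reporter constructs in HepG2, after 24 h of compound exposure. Transcripts were quantified by RT-PCR and capillary electrophoresis of fluorescent fragments. Bidirectional fit against DMSO.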

Sequence of CCAAT/enhancer-binding protein beta (Homo sapiens) (P17676 whole entry, looked up, the tested form may be a part): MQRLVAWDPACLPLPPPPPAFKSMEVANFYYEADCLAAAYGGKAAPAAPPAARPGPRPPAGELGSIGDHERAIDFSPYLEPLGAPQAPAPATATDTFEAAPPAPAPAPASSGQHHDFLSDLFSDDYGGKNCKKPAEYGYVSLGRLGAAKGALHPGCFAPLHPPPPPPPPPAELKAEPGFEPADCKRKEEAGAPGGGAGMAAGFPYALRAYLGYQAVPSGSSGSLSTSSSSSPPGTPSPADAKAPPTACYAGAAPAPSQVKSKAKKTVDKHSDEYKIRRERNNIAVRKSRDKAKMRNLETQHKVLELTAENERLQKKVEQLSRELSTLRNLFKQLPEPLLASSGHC
Sequence of Retinoic acid receptor alpha (Homo sapiens) (P10276 whole entry, looked up): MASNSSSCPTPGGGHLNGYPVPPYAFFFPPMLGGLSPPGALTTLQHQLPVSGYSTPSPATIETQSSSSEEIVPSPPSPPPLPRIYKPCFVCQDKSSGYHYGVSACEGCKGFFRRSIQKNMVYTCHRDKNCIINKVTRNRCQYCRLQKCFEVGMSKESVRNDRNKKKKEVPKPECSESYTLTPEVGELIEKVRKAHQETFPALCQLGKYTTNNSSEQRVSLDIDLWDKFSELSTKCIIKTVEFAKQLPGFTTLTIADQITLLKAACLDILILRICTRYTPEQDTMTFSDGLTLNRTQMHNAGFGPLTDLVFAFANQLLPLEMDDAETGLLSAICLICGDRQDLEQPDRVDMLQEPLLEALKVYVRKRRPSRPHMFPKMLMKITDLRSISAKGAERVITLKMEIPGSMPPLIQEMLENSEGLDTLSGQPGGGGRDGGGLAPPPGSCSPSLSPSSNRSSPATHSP
Sequence of Aryl hydrocarbon receptor (Homo sapiens) (P35869 whole entry, looked up): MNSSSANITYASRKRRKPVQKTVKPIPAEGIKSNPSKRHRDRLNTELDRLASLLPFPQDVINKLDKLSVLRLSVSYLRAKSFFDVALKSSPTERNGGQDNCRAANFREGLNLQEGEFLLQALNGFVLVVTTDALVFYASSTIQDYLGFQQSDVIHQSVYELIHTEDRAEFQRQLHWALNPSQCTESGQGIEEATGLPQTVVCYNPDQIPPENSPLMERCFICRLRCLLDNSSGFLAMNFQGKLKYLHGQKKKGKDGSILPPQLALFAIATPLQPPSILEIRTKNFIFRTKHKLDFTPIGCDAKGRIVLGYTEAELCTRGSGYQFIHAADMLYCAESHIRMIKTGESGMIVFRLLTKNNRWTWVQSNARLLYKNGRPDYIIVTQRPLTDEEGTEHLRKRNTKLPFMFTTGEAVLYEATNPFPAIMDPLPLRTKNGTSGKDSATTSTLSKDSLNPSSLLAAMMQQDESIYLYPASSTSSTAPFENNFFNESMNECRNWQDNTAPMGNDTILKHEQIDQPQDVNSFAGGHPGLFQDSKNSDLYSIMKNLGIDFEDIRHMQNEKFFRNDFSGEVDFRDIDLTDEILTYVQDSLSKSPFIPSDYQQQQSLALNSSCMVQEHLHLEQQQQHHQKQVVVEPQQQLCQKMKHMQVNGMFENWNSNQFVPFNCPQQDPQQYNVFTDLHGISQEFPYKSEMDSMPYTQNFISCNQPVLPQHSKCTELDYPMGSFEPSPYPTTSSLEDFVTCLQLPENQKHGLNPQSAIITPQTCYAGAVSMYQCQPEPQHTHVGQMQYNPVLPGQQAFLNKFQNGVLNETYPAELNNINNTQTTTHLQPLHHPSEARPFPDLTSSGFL

O=S(=O)(OCC(F)F)C(F)(F)F
outcome [1]: inactive | outcome [2]: inactive | outcome [3]: inactive | outcome [4]: inactive | outcome [5]: inactive | outcome [6]: inactive | outcome [7]: inactive | outcome [8]: inactive

C=C(C)C(=O)OCC(F)(F)C(F)(F)C(F)(F)F
outcome [1]: inactive | outcome [2]: inactive | outcome [3]: inactive | outcome [4]: inactive | outcome [5]: inactive | outcome [6]: inactive | outcome [7]: inactive | outcome [8]: inactive

C#C[C@]1(O)CC[C@H]2[C@@H]3CCc4cc(OC)ccc4[C@H]3CC[C@@]21C
outcome [1]: inactive | AC50 [3]: 48.2 µM (active) | outcome [4]: inactive | outcome [5]: inactive | outcome [6]: inactive | outcome [9]: inactive | outcome [7]: inactive | outcome [8]: inactive

CC(C)(C)C(=O)CC(=O)C(F)(F)C(F)(F)C(F)(F)F
outcome [1]: inactive | outcome [2]: inactive | outcome [3]: inactive | outcome [4]: inactive | outcome [5]: inactive | outcome [6]: inactive | outcome [9]: inactive | outcome [7]: inactive | outcome [8]: inactive

FC(F)(F)C(F)(F)C(F)(F)C(F)(F)C(F)(F)C(F)(F)CC1CO1 (stereo not drawn)
outcome [1]: inactive | outcome [3]: inactive | outcome [4]: inactive | outcome [5]: inactive | outcome [6]: inactive | outcome [7]: inactive | outcome [8]: inactive

FC(F)(F)C(F)(F)C(F)(F)CI
outcome [1]: inactive | outcome [3]: inactive | outcome [4]: inactive | outcome [5]: inactive | outcome [6]: inactive | outcome [7]: inactive | outcome [8]: inactive

CO[Si](OC)(c1ccccc1)c1ccccc1
outcome [1]: inactive | outcome [2]: inactive | outcome [3]: inactive | outcome [4]: inactive | outcome [5]: inactive | outcome [6]: inactive | outcome [9]: inactive | outcome [7]: inactive | outcome [8]: inactive

CCc1ccc(C(c2ccc(CC)cc2)C(Cl)Cl)cc1
outcome [1]: inactive | AC50 [3]: 100 µM (active) | AC50 [4]: 51 µM (active) | outcome [5]: inactive | AC50 [6]: 66.5 µM (active) | outcome [9]: inactive | outcome [7]: inactive | outcome [8]: inactive

FC(F)(F)C(F)(F)C(F)(F)C(F)(F)C(F)(F)CCI
outcome [1]: inactive | outcome [2]: inactive | AC50 [3]: 97.7 µM (active) | outcome [4]: inactive | AC50 [5]: 32.1 µM (active) | AC50 [6]: 59.9 µM (active) | outcome [9]: inactive | outcome [7]: inactive | outcome [8]: inactive

O=C(O)C(F)(F)C(F)(F)OC(F)(F)F
outcome [1]: inactive | outcome [2]: inactive | outcome [3]: inactive | outcome [4]: inactive | outcome [5]: inactive | outcome [6]: inactive | outcome [9]: inactive | outcome [7]: inactive | outcome [8]: inactive

FC(F)(F)C(F)(F)C(F)(F)N(C(F)(F)C(F)(F)C(F)(F)F)C(F)(F)C(F)(F)C(F)(F)F
outcome [1]: inactive | outcome [2]: inactive | outcome [3]: inactive | outcome [4]: inactive | outcome [5]: inactive | outcome [6]: inactive | outcome [9]: inactive | outcome [7]: inactive | outcome [8]: inactive

O=C(O)C(F)(F)C(F)(F)C(F)(F)F
outcome [1]: inactive | outcome [3]: inactive | outcome [4]: inactive | outcome [5]: inactive | outcome [6]: inactive | outcome [9]: inactive | outcome [7]: inactive | outcome [8]: inactive

FC(F)(F)C(F)(F)C(F)(F)C(F)(F)C(F)(F)C(F)(F)C(F)(F)Br
outcome [1]: inactive | outcome [3]: inactive | outcome [4]: inactive | outcome [5]: inactive | outcome [6]: inactive | outcome [9]: inactive | outcome [7]: inactive | outcome [8]: inactive

CCCCC(CC)COP(=O)(O)OCC(CC)CCCC (stereo not drawn)
outcome [1]: inactive | outcome [2]: inactive | outcome [3]: inactive | AC50 [4]: 42 µM (active) | outcome [5]: inactive | AC50 [6]: 60.6 µM (active) | outcome [9]: inactive | outcome [7]: inactive | outcome [8]: inactive

CC(C)(C)c1ccc(OC2CCCCC2O)cc1 (stereo not drawn)
outcome [1]: inactive | AC50 [3]: 48.8 µM (active) | outcome [4]: inactive | outcome [5]: inactive | AC50 [6]: 24.5 µM (active) | outcome [9]: inactive | AC50 [7]: 42.4 µM (active) | outcome [8]: inactive

OCC(F)(F)C(F)(F)C(F)(F)C(F)(F)C(F)(F)C(F)(F)F
outcome [1]: inactive | outcome [3]: inactive | outcome [4]: inactive | outcome [5]: inactive | outcome [6]: inactive | outcome [9]: inactive | outcome [7]: inactive | outcome [8]: inactive

Cc1ccc(S(=O)(=O)OCC(F)(F)C(F)(F)C(F)(F)C(F)(F)C(F)(F)C(F)F)cc1
outcome [1]: inactive | outcome [2]: inactive | outcome [3]: inactive | outcome [4]: inactive | outcome [5]: inactive | outcome [6]: inactive | outcome [9]: inactive | outcome [7]: inactive | outcome [8]: inactive

c1ccc(-c2ccccc2-c2ccccc2)cc1
outcome [1]: inactive | AC50 [3]: 29.8 µM (active) | AC50 [4]: 27.7 µM (active) | outcome [5]: inactive | AC50 [6]: 58.7 µM (active) | outcome [9]: inactive | outcome [7]: inactive | outcome [8]: inactive

NC(=O)C(F)(F)C(F)(F)C(F)(F)C(F)(F)F
outcome [1]: inactive | outcome [2]: inactive | outcome [3]: inactive | outcome [4]: inactive | outcome [5]: inactive | outcome [6]: inactive | outcome [9]: inactive | outcome [7]: inactive | outcome [8]: inactive

CC(Cc1ccc(O)c(O)c1)C(C)Cc1ccc(O)c(O)c1 (stereo not drawn)
AC50 [1]: 22.9 µM (active) | outcome [3]: inactive | outcome [4]: inactive | outcome [5]: inactive | outcome [6]: inactive | outcome [9]: inactive | outcome [7]: inactive | outcome [8]: inactive

CC(C)=CCCC(C)CCOC(=O)C(C)C (stereo not drawn)
outcome [1]: inactive | outcome [3]: inactive | outcome [4]: inactive | outcome [5]: inactive | outcome [6]: inactive | outcome [7]: inactive | outcome [8]: inactive

CC(CCl)OP(=O)(OC(C)CCl)OC(C)CCl (stereo not drawn)
outcome [1]: inactive | outcome [2]: inactive | outcome [3]: inactive | outcome [4]: inactive | outcome [5]: inactive | outcome [6]: inactive | outcome [7]: inactive | outcome [8]: inactive

OC[C@@H](O)[C@@H](O)[C@H](O)[C@@H](O)CO
outcome [1]: inactive | outcome [3]: inactive | outcome [4]: inactive | outcome [5]: inactive | outcome [6]: inactive | outcome [9]: inactive | outcome [7]: inactive | outcome [8]: inactive

CCCCCCC(C)OC(=O)CCCCC(=O)OC(C)CCCCCC (stereo not drawn)
outcome [1]: inactive | outcome [2]: inactive | outcome [3]: inactive | outcome [4]: inactive | outcome [5]: inactive | outcome [6]: inactive | outcome [7]: inactive | outcome [8]: inactive

O=C(O)C(F)(F)C(F)(F)F
outcome [1]: inactive | outcome [2]: inactive | outcome [3]: inactive | outcome [4]: inactive | outcome [5]: inactive | outcome [6]: inactive | outcome [9]: inactive | outcome [7]: inactive | outcome [8]: inactive

OCC(F)(F)C(F)(F)C(F)(F)C(F)(F)C(F)(F)C(F)F
outcome [1]: inactive | outcome [2]: inactive | outcome [3]: inactive | outcome [4]: inactive | outcome [5]: inactive | outcome [6]: inactive | outcome [9]: inactive | outcome [7]: inactive | outcome [8]: inactive

CCN(Cc1cccc(S(=O)(=O)O)c1)c1ccc(C(=C2C=CC(=[N+](CC)Cc3cccc(S(=O)(=O)O)c3)C=C2)c2ccc(O)cc2S(=O)(=O)[O-])cc1
outcome [1]: inactive | outcome [2]: inactive | outcome [3]: inactive | outcome [4]: inactive | AC50 [5]: 33 µM (active) | outcome [6]: inactive | outcome [7]: inactive | outcome [8]: inactive

C=CC/C=C/C/C=C/C/C=C/C
outcome [1]: inactive | outcome [2]: inactive | outcome [3]: inactive | outcome [4]: inactive | outcome [5]: inactive | outcome [6]: inactive | outcome [9]: inactive | outcome [7]: inactive | outcome [8]: inactive

CC(=O)Nc1ccc(N=Nc2cc(C)ccc2O)cc1
outcome [1]: inactive | outcome [2]: inactive | outcome [3]: inactive | outcome [4]: inactive | AC50 [5]: 17.7 µM (active) | outcome [6]: inactive | outcome [9]: inactive | outcome [7]: inactive | outcome [8]: inactive

CCc1c(Br)c(Br)c(Br)c(Br)c1Br
outcome [1]: inactive | outcome [2]: inactive | outcome [3]: inactive | outcome [4]: inactive | outcome [5]: inactive | outcome [6]: inactive | outcome [9]: inactive | outcome [7]: inactive | AC50 [8]: 16.4 µM (active)

FC(F)(F)C(F)(F)C(F)(F)C(F)(F)C(F)(F)C(F)(F)C(F)(F)C(F)(F)F
outcome [1]: inactive | outcome [3]: inactive | outcome [4]: inactive | outcome [5]: inactive | outcome [6]: inactive | outcome [9]: inactive | outcome [7]: inactive | outcome [8]: inactive
